JMJD2A Tudor inh: inhibitors of human JMJD2A Tudor domain | O75164 | AlphaScreen JMJD2A-Tudor / H3K4me3 peptide binding | Potency, µM (highest dose often 114 µM), for the others: top-dose activity change, negative = inhibition, usual class: inhibitors | 390,000 tested, 4.4% active | AID 504339; note: % is set by controls: 0 for no effect and ±100 for the full control effect; nearly all actives have a fitted effect of over 50% in size
BAZ2B block: inhibitors of human BAZ2B bromodomain; 360,000 tested, 4.4% active; AlphaScreen BAZ2B-H3K14Ac peptide displacement; Q9UIF8; AID 504333; Potency, µM (top dose mostly 114 µM), for the others: top-dose activity change, negative = inhibition, actives largely listed as inhibitors; note: % is set by controls: 0 for no effect and ±100 for the full control effect; nearly all actives have a fitted effect of over 60% in size
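In this displacement format the biotinylated H3(5-23) peptide acetylated at Lys14 serves as ligand at 50 nM, with BAZ2B at 50 nM in PBS pH 7.4 containing 0.01% Tween-20. Donor and acceptor beads are 10 ug/mL final.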
GLS inhibitor: blocks human kidney-isoform glutaminase activity | 410,000 tested, 0.21% active | O94925 | Potency, µM (top dose mostly 45.5 µM), for inactives: at the top dose activity change, negative = inhibition, most hits filed as inhibitors | GLS enzymatic activity, qHTS titration; note: % is set by controls: 0 for no effect and ±100 for the full control effect
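Read-out is an Amplex red fluorescence increase coupled through glutamate oxidase and HRP, measured before and after 30 min room-temperature incubation. hKGA is in 45 mM KH2PO4 (pH 8.2) with 0.02% Tween-20; glutamine added as 1mM solution.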
HP1b binding inh: HP1-beta chromodomain-methylated histone interaction inhibition; P83916; AlphaScreen HP1-beta / biotin-H3K9me3 peptide binding; Potency, µM (titrated, usually from 114 µM), for inactives: at the top dose activity change, negative = inhibition, usual class: inhibitors; 390,000 tested, 0.56% active; AID 540317; note: nearly all actives have a fitted effect of over 70% in size
Target sequence (P83916 whole entry, looked up): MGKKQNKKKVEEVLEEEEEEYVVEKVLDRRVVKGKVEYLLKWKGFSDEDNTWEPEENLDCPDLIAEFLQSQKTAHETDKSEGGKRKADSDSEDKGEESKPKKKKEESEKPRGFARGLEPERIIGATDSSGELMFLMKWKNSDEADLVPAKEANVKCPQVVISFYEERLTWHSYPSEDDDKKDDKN
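AlphaScreen: HP1-beta (50 nM) preformed 30 min with biotin-H3(1-18)K9me3 peptide (50 nM) in PBS pH 7.4, 0.01% Tween-20. Compound added for 30 min at RT, then streptavidin donor/nickel chelate acceptor beads (10 ug/mL) for 30 min.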
G9a block: inhibitors of human histone lysine methyltransferase G9a. Q96KQ7. G9a H3K9 monomethylation, AlphaScreen, 2 h. Potency, µM (highest dose often 102 µM), for the others: at the highest dose activity, negative = inhibition, usual class: inhibitors. 350,000 tested, 8.8% active; note: % is set by controls: 0 for no effect and ±100 for the full control effect; nearly all actives have a fitted effect of over 75% in size
Target sequence (Q96KQ7 913-1193 limits assumed): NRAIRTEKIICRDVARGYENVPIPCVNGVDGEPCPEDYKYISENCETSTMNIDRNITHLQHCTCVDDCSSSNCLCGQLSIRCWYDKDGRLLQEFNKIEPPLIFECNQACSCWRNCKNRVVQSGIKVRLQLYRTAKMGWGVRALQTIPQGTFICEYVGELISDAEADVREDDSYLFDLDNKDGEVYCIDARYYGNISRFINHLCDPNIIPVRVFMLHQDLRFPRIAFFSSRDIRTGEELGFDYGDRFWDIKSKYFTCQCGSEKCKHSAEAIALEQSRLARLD
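Using a bead-based AlphaScreen, monomethylated H3K9 product from 2 h room-temperature reactions (G9a 20 nM, peptide 500 nM, SAM 20 uM) was detected with 0.5 ug/mL rabbit anti-H3K9me1 antibody.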
An asterisk follows results filed as active; ? = inconclusive; . = not tested or not shown; ! = repeats disagree; [ ] = another dose, or the depositor's remark. Compounds with a hit are over-represented: about 10% of the library has one in this group of screens. Calls come from the whole dose curve; as a rule, active = well fitted curve in the direction sought with a large enough effect; inconclusive = small, poorly fitted or top-dose-only effect, or another doubt; inactive = no such curve, though single readings can be large; an effect the other way counts as inactive or inconclusive. Potency is the fitted concentration of half-maximal effect.

SMILES | JMJD2A Tudor inh | BAZ2B block | GLS inhibitor | HP1b binding inh | G9a block
O=C(CN1C(=O)S/C(=C\c2ccccn2)C1=O)Nc1ccccc1 | -5% | -8% | -3% | 29% | -2%[0.501 µM]
CCCNC(=O)c1cc(C2CCCCN2S(=O)(=O)c2ccc(F)cc2F)on1 (stereo unspecified) | . | . | 6% | . | .
COc1ccccc1NC(=O)CSc1ccc(-c2ccccn2)nn1 | 3.5µM* | 3.2µM* | 0% | 23% | 3%
CC1(C)CC(=O)C(C(c2ccccc2F)C2C(=O)CC(C)(C)CC2=O)C(=O)C1 | -11% | -1% | 16% | 60% | .
COc1ccc(C(=O)NCC(c2cccnc2)N2CCc3ccccc3C2)cc1OC (stereo unspecified) | 32µM* | 5µM* | -1% | -21% | 4.5µM*
CCOC(=O)c1nc(NNC(=O)c2ccc([N+](=O)[O-])cc2)sc1C | ? | ? | 7% | -13% | 45µM*
NS(=O)(=O)c1ccc(NC(=S)N2CCN(C(=O)C3CCCO3)CC2)cc1 (stereo unspecified) | 10% | -6% | 6% | -14% | 15%
CN(C)/C=N/c1[nH]ncc1C#N | 1% | -5% | 8% | 1% | 44%
COc1ccc(C2CC(c3ccccc3)Nc3nc(NC(=O)c4cccs4)nn32)cc1 (stereo unspecified) | -35% | 13% | 17% | 23% | -9%[12.7 µM]
CN1CCC(=NNC(=O)C(=O)NC2CCCC2)CC1 | 40µM* | ? | -6% | 5% | -5%
O=C(CCN1C(=O)C2CC=C(Cl)CC2C1=O)N1CCCCC1 (stereo unspecified) | ? | -8% | 2% | -1% | 11µM*
Cc1ccc(S(=O)(=O)N/N=C\c2ccc([N+](=O)[O-])o2)cc1C | -17% | -5% | 10% | 43% | 79%
CCc1cc(=O)oc2cc(OCC(=O)NCCCn3ccnc3)c(Cl)cc12 | -7% | ? | 14% | 29% | -6%
CCCCNC(=O)CCC(=O)NNc1nc2ccccc2c2nc(-c3ccccc3)nn12 | -12% | 89µM*! | 2% | 27% | -2%[59 µM]
C#CCN(C)CC/C=C1\c2ccccc2CSc2ccccc21 | -5%[11.4 µM] | ? | -18% | -20% | 14µM*
O=C(O)CCCCCNC(=O)CCn1cnc2ccccc2c1=O | -21% | -31% | 0% | 35% | 2%
Cc1csc(CN(C)C(=O)CC2C(=O)NCCN2Cc2ccc(Cl)c(F)c2)n1 (stereo unspecified) | -10% | -22% | -1% | 40% | 40µM*
CN=C1S/C(=C\c2ccc(N3CCCC3)c(F)c2)C(=O)N1C | -11% | -10% | 14% | 55% | 7%
COc1ccc(Cc2c3cc(OC)c(OC)cc3cc[n+]2C)cc1OC | 22µM* | -34% | -2% | ? | -132%[59 µM]
COc1cccc(NC(=S)Nc2ccc(F)cc2)c1 | -16% | -9% | -2% | 40% | 13%
Nc1nonc1-n1nnc(C(=O)N/N=C/c2cccc(F)c2)c1-c1ccccc1 | -4% | 0% | -16% | 51% | -3%
CCCn1nnc(NC(=S)NC(=O)/C=C/c2ccco2)n1 | 28µM* | -29% | 1% | -15% | 22µM*
c1coc(-c2nc3cc4ccccc4cc3nc2-c2ccco2)c1 | 7.9µM* | . | . | 7.9µM* | .
COc1cc(/C=N/Nc2ccc(Cl)nn2)cc(OC)c1O | -21% | -12% | 21% | ? | 16µM*
CC(=O)NC(=O)Nc1sc(=S)n(C)c1C | -14% | -3% | 13% | 15% | ?
SMILES | JMJD2A Tudor inh | BAZ2B block | GLS inhibitor | HP1b binding inh | G9a block
O=C1CC(=O)N(c2cccc(F)c2)N1 | -11% | -38% | 1% | 18% | 56µM*
CCCCSc1nnc2c(n1)[nH]c1ccccc12 | 22µM* | ? | 2% | 23% | -3%[12.7 µM]
C/C(=N\Nc1cc(-c2ccccc2)nc(-c2ccc(Br)cc2)n1)c1cccc(N)c1 | ? | . | -10% | -25% | .
Cc1cccc(N2CCN(S(=O)(=O)c3ccc(-c4coc(C)n4)cc3)CC2C)c1 (stereo unspecified) | -26% | ? | 4% | -1% | 25µM*
Cc1cc(C(=O)N/N=C/c2cc([N+](=O)[O-])ccc2O)c2ccccc2n1 | 25µM* | 18µM* | -4% | 25% | 32%[59 µM]
Cc1cc(C)c2nc(SC(C)C(=O)NCC(=O)Nc3ccc(F)c(F)c3F)cc(C)c2c1 (stereo unspecified) | -10% | 6% | 12% | 9% | 18µM*
O=C(NCc1ccccn1)c1c(Cl)cccc1Cl | 21% | 0% | 1% | 56% | -1%
O=c1nc(N/N=C/C=C/c2ccccc2)cn[nH]1 | ? | ? | -2% | 18% | .
CCc1ccc(-n2c(C)cc(/C=N/NC(=O)c3ccncc3)c2C)cc1 | ? | 40µM* | -9% | -3% | .
CN(C)CCCNCCCNC(=O)/C=N/O | ? | -6% | -1% | 12% | 32µM*
O=C(CCNC(=O)c1ccccc1Cl)Nc1ccccc1N1CCCC1 | -14% | -1% | 23% | 31% | .
Cc1ccccc1-n1c(N)c(C(=O)Nc2ccc(F)cc2)sc1=S | -13% | -4% | 0% | -11% | 11µM*
CCC(=O)Nc1sc2c(c1C#N)CCC2 | 89µM* | -14% | -9% | -1% | 17%
COCCN=C1NN=C(c2ccc(C)c([N+](=O)[O-])c2)CS1 | ? | -29% | 25% | 12% | 10µM*
COc1ccc(S(=O)(=O)Nc2cc3c4c(c2)CCC(=O)N4CCC3)cc1 | -3% | 7% | 21% | 24% | 4%
CC(NCC(=O)NC(=O)NCCC1=CCCCC1)c1ccc(S(N)(=O)=O)cc1 (stereo unspecified) | 22µM* | . | 1% | ? | .
CCN(CCCn1c(=S)[nH]c2ncccc2c1=O)c1ccccc1 | -25% | -31% | 25% | 9% | 1%
Cc1ccc(S(=O)(=O)N2CCN(C(=O)CSCc3ccc(C(C)C)cc3)CC2)cc1 | -6% | -13% | 9% | 52% | ?
CC(=O)Nc1ccc(S(=O)(=O)NNC(=O)c2ccc3c(c2)OCO3)cc1 | 11µM* | 16% | 1% | 24% | 76%[12.7 µM]
CCOC(=O)N1CCN(C(=S)NC(=O)c2ccc(F)cc2)CC1 | -17% | ? | 21% | 2% | 28µM*
NC(=O)c1cc(N2C(=O)C=CC2=O)ccc1Cl | 25µM* | ? | -5% | ? | 1.3µM*
CC1=C(C(=O)OCc2ccccc2)C(c2ccc([N+](=O)[O-])cc2)NC(=O)N1CCCC(=O)O (stereo unspecified) | -13% | -7% | -5% | 43% | 45µM*
COc1ccc(CNC(=O)CCc2nnc3n(C)c(=O)c4sccc4n23)cc1 | 0% | 0% | -10% | 11% | -11%[59 µM]

Compound activity: PubChem, National Center for Advancing Translational Sciences (NCATS)
